The values below come from the supplement of paper PMC6555819.

One test relates to PPARg:RXRa 90nM:30nM, anti-RXR (NR concentration 90 nM, RXRa partner concentration 30 nM). Description: PBM binding z-score (relative to random genomic background probes); higher = stronger binding; sequences stand for … in GC…GCGATTGACAGCGTAGAATGAAGG
In outline:
(§1)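 Random background probes are the reference for binding z-scores. These scores derive from regression-normalized fluorescence on custom Agilent 4×180K protein-binding microarrays incubated 1 h with ligand-free nuclear receptor dimers. Binding was detected with antibodies against each partner (one per run).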
Consider CCCACTGGGGCATAAGGTTACCATAAGCCAGCCC, for which the PBM binding z-score is 3.6.

Regarding GCTTACGGGTCAAACGTTATAGCATGAATAGAAT, the PBM binding z-score is 5.31.

As to TCTCGGATGACACGAAGGTCAGAGCTTTCCAGAG, the PBM binding z-score was 2.56.

Consider ATCTCTAGGTAAAATTTCAGTGAATCCCGAGGAT, for which the PBM binding z-score came to 0.487.

As for CATACAGGGTCAGCTAGGCGAGAGTAGGGACGGC, the PBM binding z-score is 1.75.

The sequence GAAACGAGGGCAAGTTGATAGCAGAGTTTGATGG registered a PBM binding z-score of 1.2.

Regarding GCATATAGGTAATACAAGGTGAAAATCCGATTGT, the PBM binding z-score amounted to 0.773.

CCTAGTTGGTCAGGAGGTCAGACACCGGATATGA yielded a PBM binding z-score of 1.69.

As to CCTTACGGCTCACGAGGTTATAGCACGACGAGCG, the PBM binding z-score is 0.0892.

With CCTCGGAGGAGAACAGGAGGTCAGAGCTGCCAGA, the PBM binding z-score was -0.216.

As to TAGCCTTGGTCATGCGGGCCAGTATAGTGTCGGC, the PBM binding z-score is -0.995.

The sequence AGAATGAGTTTACCAAAGATCAGGGAAACGCTTG gave a PBM binding z-score of 0.452.

Consider ACTCGGAGGACAAAGGTCTGAGCTACGCCAGTGA, for which the PBM binding z-score is 3.02.

In the case of TTACCAAGGGGAAAGGTCGTTGATGCACGCCTTG, the PBM binding z-score came to 6.82.

For the sequence CCTACTGGGCCACGAATGGTCATTGATTCAGTGA, the PBM binding z-score came to 0.398.

In the case of CGTCAAAGTTCAACTAAGGAAACGTAAAGCACGC, the PBM binding z-score turned out to be 4.69.

TCTTGTAGATCAAGGAGGTTAAGAAAGCCTGAGT came in with a PBM binding z-score of 1.77.

AATACAGGGTCACTAGGACAGAGTAGGTACGAAT registered a PBM binding z-score of 5.18.

Regarding GTTCGGAGGACAAGGTCAGAGCTTTGTCCGTAGA, the PBM binding z-score turned out to be 0.514.

TGAATGAGGTTAAAGATCAGGTAACGTGGCGTCG had a PBM binding z-score of 6.01.

In the case of AATACAGGGTCACTAGGCCAGATTAGGTACGAAT, the PBM binding z-score is 5.04.

Sequence GCAGACAGGTGTAACGCAGGTAACTCAGGGTGGC registered a PBM binding z-score of -0.582.

In turn, CTACCAAGGTGAACAAGGTCGCTGATTACTATTC yielded a PBM binding z-score of 0.78.

In the case of CTTAGCAGGCCAGGGTCACTCAAGCATTTCGCTT, the PBM binding z-score was 1.06.

CCTACTGAGCCATTCAGAGGTCATTGATCATATG displayed a PBM binding z-score of 1.39.

The sequence GGAAAGAGGGCAAGTTGATAGCAGAGTTTGATGG registered a PBM binding z-score of 1.04.

The sequence ATCTCTAGGTAACAAGTTCAGTGGAAGAGAGGAC displayed a PBM binding z-score of 1.71.

TCTCGGCGGACACGAAAGGTCAGAGCTCGACATC yielded a PBM binding z-score of 1.53.

CCTTACTGGTCACTGACAGGTTATAGCATTTGGA showed a PBM binding z-score of 0.378.

In turn, CGACCAAGGTCAGCAGGTCAGTGAAAGCGACGTG registered a PBM binding z-score of 3.02.

On to TCTTGTAGATCAACAGAGGTTAAGAAAGTGCGCT, for which the PBM binding z-score turned out to be 1.98.

On to CCTAGTTGGTCAAGGTCACACTCGCTATAGGTAC, for which the PBM binding z-score amounted to 2.41.

Regarding CAAACTAGGTCAAGAGATCAAAGTCCGCTTCCCG, the PBM binding z-score worked out at 6.68.

In turn, CTACTAAGGTGAACAAGGTCGTTGATTACTATTC displayed a PBM binding z-score of 1.06.

Take CGTCCAAGGTCAAGGCCAGTGAAAGAGACTCGAA: the PBM binding z-score was 3.69.

Consider ATCTCTGGGTAAGACTCAGTTCAGTGAAGAACGC, for which the PBM binding z-score came out at 0.0741.

GCTAGTTGGTCAGTAAAAGGACACACACCGGTCG displayed a PBM binding z-score of -0.0124.

Consider CCGACTGGGCCAAAAAGGTCATTGATGCCGATAA, for which the PBM binding z-score came to 2.22.

TAGCCTAGGTCATTCAGGGGCCAGGATAGAAAGC had a PBM binding z-score of 1.26.

As to GCGACTGGGGCAGCAGCAGGTTACCATAACTTAA, the PBM binding z-score is -0.719.

A further test deals with PPARg:RXRa DBDmut IVT, anti-RXR (DBD mutation: RXRa K156A/R161A, NR concentration 270 nM, RXRa partner concentration 90 nM). The description is as above. In outline: as §1
Sequence CCCACTGGGGCATAAGGTTACCATAAGCCAGCCC displayed a PBM binding z-score of 3.37.

The sequence GCTTACGGGTCAAACGTTATAGCATGAATAGAAT showed a PBM binding z-score of 4.87.

With TCTCGGATGACACGAAGGTCAGAGCTTTCCAGAG, the PBM binding z-score amounted to 1.37.

With ATCTCTAGGTAAAATTTCAGTGAATCCCGAGGAT, the PBM binding z-score is 1.67.

The sequence CATACAGGGTCAGCTAGGCGAGAGTAGGGACGGC gave a PBM binding z-score of 1.21.

Sequence GAAACGAGGGCAAGTTGATAGCAGAGTTTGATGG yielded a PBM binding z-score of 5.01.

In the case of GCATATAGGTAATACAAGGTGAAAATCCGATTGT, the PBM binding z-score stood at 3.55.

Take CCTAGTTGGTCAGGAGGTCAGACACCGGATATGA: the PBM binding z-score turned out to be 1.06.

For CCTTACGGCTCACGAGGTTATAGCACGACGAGCG, the PBM binding z-score was -0.0471.

Regarding CCTCGGAGGAGAACAGGAGGTCAGAGCTGCCAGA, the PBM binding z-score is -0.418.

Turning to TAGCCTTGGTCATGCGGGCCAGTATAGTGTCGGC, the PBM binding z-score was -0.432.

On to AGAATGAGTTTACCAAAGATCAGGGAAACGCTTG, for which the PBM binding z-score was -0.401.

For ACTCGGAGGACAAAGGTCTGAGCTACGCCAGTGA, the PBM binding z-score is -0.243.

Turning to TTACCAAGGGGAAAGGTCGTTGATGCACGCCTTG, the PBM binding z-score is 0.296.

CCTACTGGGCCACGAATGGTCATTGATTCAGTGA: the PBM binding z-score was found to be 5.35.

CGTCAAAGTTCAACTAAGGAAACGTAAAGCACGC returned a PBM binding z-score of 0.565.

Take TCTTGTAGATCAAGGAGGTTAAGAAAGCCTGAGT: the PBM binding z-score was found to be 1.66.

As to AATACAGGGTCACTAGGACAGAGTAGGTACGAAT, the PBM binding z-score was determined as 3.86.

On to GTTCGGAGGACAAGGTCAGAGCTTTGTCCGTAGA, for which the PBM binding z-score is -0.0952.

The sequence TGAATGAGGTTAAAGATCAGGTAACGTGGCGTCG came in with a PBM binding z-score of 2.2.

The sequence AATACAGGGTCACTAGGCCAGATTAGGTACGAAT came in with a PBM binding z-score of 3.7.

In turn, GCAGACAGGTGTAACGCAGGTAACTCAGGGTGGC displayed a PBM binding z-score of -0.561.

In the case of CTACCAAGGTGAACAAGGTCGCTGATTACTATTC, the PBM binding z-score was determined as 2.41.

CTTAGCAGGCCAGGGTCACTCAAGCATTTCGCTT had a PBM binding z-score of 1.45.

With CCTACTGAGCCATTCAGAGGTCATTGATCATATG, the PBM binding z-score is 0.787.

For the sequence GGAAAGAGGGCAAGTTGATAGCAGAGTTTGATGG, the PBM binding z-score amounted to 3.57.

Take ATCTCTAGGTAACAAGTTCAGTGGAAGAGAGGAC: the PBM binding z-score came to 3.2.

TCTCGGCGGACACGAAAGGTCAGAGCTCGACATC showed a PBM binding z-score of 1.12.

For CCTTACTGGTCACTGACAGGTTATAGCATTTGGA, the PBM binding z-score amounted to 1.41.

As to CGACCAAGGTCAGCAGGTCAGTGAAAGCGACGTG, the PBM binding z-score turned out to be 2.72.

TCTTGTAGATCAACAGAGGTTAAGAAAGTGCGCT registered a PBM binding z-score of 1.7.

Take CCTAGTTGGTCAAGGTCACACTCGCTATAGGTAC: the PBM binding z-score was 2.46.

As for CAAACTAGGTCAAGAGATCAAAGTCCGCTTCCCG, the PBM binding z-score turned out to be 8.62.

As for CTACTAAGGTGAACAAGGTCGTTGATTACTATTC, the PBM binding z-score came to 3.87.

Turning to CGTCCAAGGTCAAGGCCAGTGAAAGAGACTCGAA, the PBM binding z-score was 2.93.

For ATCTCTGGGTAAGACTCAGTTCAGTGAAGAACGC, the PBM binding z-score came out at 1.16.

With GCTAGTTGGTCAGTAAAAGGACACACACCGGTCG, the PBM binding z-score was 0.16.

Turning to CCGACTGGGCCAAAAAGGTCATTGATGCCGATAA, the PBM binding z-score stood at 1.65.

As to TAGCCTAGGTCATTCAGGGGCCAGGATAGAAAGC, the PBM binding z-score was determined as 1.12.

Sequence GCGACTGGGGCAGCAGCAGGTTACCATAACTTAA gave a PBM binding z-score of 3.5.
